Most compounds without a hit are left out; they make up all but 4.2% or so of the library.
PTK2B oligo ant – antagonists of Pyk2 self-association, primary screen, Q293 cells, FERM NanoBiT luminescence, HTS; stronger effect = lower value; z-score (the deposit names both 25 µM and 10 µM); 99,000 tested, 0.83% active; AID 1347419, 2020;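 active = Z-score of -3 or lower, scaled per plate to the spread of control and sample wells; inactive = z-score above -3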;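 note: negative z-score means lost luminescence so less FERM oligomerization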
CD11b adhes inh – inhibitors of CD11b/CD18 adhesion to fibrinogen, primary screen, K562 cells, luminescence. Integrin beta-2 (Homo sapiens) + Integrin alpha-M (Homo sapiens), P05107+P11215. ATPlite luminescence; Mn2+ added to activate the integrin. inhibition, % at 10 µM. 93,000 tested, 0.54% active. AID 1497, 2009;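 active = primary inhibition of 50% or more at 10 µM, then 40% or more on retest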
CD11b adhes enh – enhancers of CD11b/CD18 adhesion to fibrinogen, primary screen, K562 cells, luminescence; Integrin beta-2 (Homo sapiens) + Integrin alpha-M (Homo sapiens), P05107+P11215; ATPlite luminescence; activation, % at 10 µM; 93,000 tested, 0.07% active; AID 1499, 2009;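 active = 10 µM primary screen giving 50% or more activity, confirmed by 40% or more on retest at that dose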
Cav3 T inh – Cav3.2 calcium influx blockers – cell-based, Fluo-4 calcium fluorescence, FDSS, MLSMR library, primary screen. Cav3.2-expressing cells; stronger effect = lower value. 100,000 tested, 4% active. AID 449739, 2010. Voltage-dependent T-type calcium channel subunit alpha-1H (Homo sapiens), O95180. B-score at 10 µM;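 active = single-dose well whose peak fluorescence ratio is a statistical outlier from its plate by either plate-standardised score or position-corrected B-score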
Ec RNAP inh – E. coli RNAP inhibitors, biochemical; DNA-directed RNA polymerase subunit beta (Escherichia coli (strain K12)), P0A8V2; E. coli RNA polymerase, fluorescence transcription assay; inhibition, %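 (tested at 10 µM)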; 62,000 tested, 0.2% active; AID 559, 2006; in the data active = inhibition above about 20%;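 note: 0% = enzyme without compound and 100% = no enzyme blank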
Numbers without * were called inactive.

How did CCOC(=O)c1nn(-c2ccccc2)c(-c2ccccc2)c1C(=O)c1ccccc1 do in these assays?
PTK2B oligo ant: -3.5*; Cav3 T inh: 0.59

What do the screens show for `N#C/C(=C/c1ccc(N2CCCC2)c([N+](=O)[O-])c1)c1nc2ccccc2[nH]1`?
PTK2B oligo ant: -0.57; Cav3 T inh: -0.66

Results for CCNC(=O)CN(CCc1ccccc1)S(C)(=O)=O ?
PTK2B oligo ant: 0.69; CD11b adhes inh: -5; CD11b adhes enh: -5; Cav3 T inh: -0.093; Ec RNAP inh: 0

What do the screens show for `Cn1c(C(=O)OC(C(=O)NCc2ccco2)c2ccncc2)cc2sccc21` (configuration not stated)?
PTK2B oligo ant: -0.09; CD11b adhes inh: -1; CD11b adhes enh: 0; Cav3 T inh: 0.53

How did COc1ccc(C(c2nnnn2C2CCCCC2)N2CCN(c3ccc(OC)cc3)CC2)cc1 (configuration not stated) do in these assays?
PTK2B oligo ant: -2.3; CD11b adhes inh: -25; CD11b adhes enh: -1; Cav3 T inh: -6.4*; Ec RNAP inh: -7

Results for COc1ccccc1OCc1nc(Cc2ccc(Cl)cc2)no1 ?
PTK2B oligo ant: -0.26; CD11b adhes inh: -14; CD11b adhes enh: -3; Cav3 T inh: -5.2*; Ec RNAP inh: 5

How did CCCCCOc1ccc(Br)cc1CSC(=N)N do in these assays?
CD11b adhes inh: 105*; CD11b adhes enh: -5

High-throughput results: PubChem BioAssay, several laboratories
